Screens as filed in PubChem.
An excerpt weighted towards active compounds, which were near 15% of everything screened.
12-LOX inh: ALOX12 (human) lipoxygenase inhibition; P18054; purified 12hLO, xylenol orange hydroperoxide absorbance; Potency, µM (top dose mostly 108 µM), for the others: top-dose activity change, negative = inhibition, usual class: inhibitors; 1.1% of 580,000 active
Target sequence (P18054 whole entry, looked up): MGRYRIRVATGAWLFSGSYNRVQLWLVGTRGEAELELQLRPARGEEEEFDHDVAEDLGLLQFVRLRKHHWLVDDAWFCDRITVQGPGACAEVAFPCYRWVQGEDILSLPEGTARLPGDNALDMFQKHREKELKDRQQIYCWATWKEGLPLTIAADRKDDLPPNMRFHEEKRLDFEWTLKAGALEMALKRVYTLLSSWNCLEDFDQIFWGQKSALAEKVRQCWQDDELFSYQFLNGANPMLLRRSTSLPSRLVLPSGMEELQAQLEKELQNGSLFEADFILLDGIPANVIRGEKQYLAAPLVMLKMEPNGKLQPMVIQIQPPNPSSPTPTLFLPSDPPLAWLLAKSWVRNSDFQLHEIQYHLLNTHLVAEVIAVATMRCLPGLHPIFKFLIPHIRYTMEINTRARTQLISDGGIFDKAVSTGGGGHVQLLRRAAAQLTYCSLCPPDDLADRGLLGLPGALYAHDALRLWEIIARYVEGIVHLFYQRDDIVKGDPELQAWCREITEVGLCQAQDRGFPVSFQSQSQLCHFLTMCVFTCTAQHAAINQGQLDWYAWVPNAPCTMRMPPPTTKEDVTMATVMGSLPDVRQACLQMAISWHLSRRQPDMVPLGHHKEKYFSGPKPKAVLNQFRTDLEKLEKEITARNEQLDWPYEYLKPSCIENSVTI
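Purified human 12hLO (150 nM final) in 25 mM Hepes, 0.01% Triton X-100, pH 7.0 was preincubated 15 min at room temperature with compound. Then 40 uM arachidonic acid was added, 30 min. Hydroperoxide was read by Fe-XO absorbance ratio 573/405 nm.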
DT40 TDP1 CPT: DT40-hTDP1 cell growth loss with CPT; 12% of 420,000 active; chicken DT40 Tdp1-/-;hTDP1 cells + 20 nM CPT, ATP luminescence, 48 h; AID 686979; Potency, µM (highest dose often 46.2 µM), for the others: at the top dose activity change, negative = growth inhibition, usual class: inhibitors; also: nearly all actives have a fitted effect of over 55% in size
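Chicken DT40 Tdp1-/- cells stably complemented with human TDP1 were seeded at 400 cells/well in medium containing 20 nM camptothecin, exposed to pin-transferred compounds, and grown at 37 °C for at least 48 hr. Viability was read as ATP luminescence.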
RORg inh: inhibitors of mouse ROR gamma transcriptional activity; Drosophila S2 Gal4-RORgamma UAS-luciferase reporter, 20 h; Potency, µM (titrated, usually from 53.6 µM), for inactives: at the top dose activity change, negative = inhibition, most hits filed as inhibitors; 5.4% of 310,000 active; also: nearly all actives have a fitted effect of over 60% in size
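Luminescence from a UAS-regulated Photinus luciferase reporter in stably transfected Drosophila Schneider cells is measured; decreased signal marks ROR gamma inhibition. Fusion expression is induced by 700 uM copper sulfate for 20 hr.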
Gal4-VP16 FLuc: Gal4-VP16 reporter inhibition counter-screen; AID 2546; Potency, µM (titrated, usually from 53.6 µM), for the others: at the top dose activity, negative = inhibition, hits mostly inhibitors; 3.5% of 310,000 active; Drosophila S2 Gal4-VP16 UAS-luciferase, luminescence, 20 h;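 also: Gal4-VP16 expression switched on by copper sulfate through the metallothionein promoter; nearly all actives have a fitted effect of over 50% in size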
ELG1 DNA repair: ELG1-dependent DNA repair inhibition. HEK293T ELG1-luciferase reporter, luminescence, 16 h; DNA damage induced by 5-fluorouridine. Potency, µM (doses to about 46.1 µM), for the others: at the highest dose activity change, negative = inhibition, usual class: inhibitors. 2.3% of 330,000 active. AID 504467; also: nearly all actives have a fitted effect of over 55% in size
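Cells (2,000 per well) received 5-fluorouridine plus test compound or DMSO and were incubated 16 hr at 37 °C, 5% CO2. Luciferase activity was read by luminescence 30 min after ONE-Glo addition; signal suppression marked inhibition of damage-induced ELG1 function.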
TDP1 cell noCPT: qHTS for Inhibitors of human tyrosyl-DNA phosphodiesterase 1 (TDP1): qHTS in cells in absence of CPT; 15% of 420,000 active; Potency, µM (top dose mostly 46.2 µM), without a hit: top-dose activity change, negative = growth inhibition, usual class: inhibitors; DT40 Tdp1-/- hTDP1 cells, no CPT, ATP luminescence, 48 h; AID 686978, 2013; also: nearly all actives have a fitted effect of over 55% in size
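Luminescent ATP content (CellTiter-Glo) served as the growth readout. Knockout chicken DT40 cells expressing human TDP1 were exposed to compounds without camptothecin for a minimum 48 hr at 37 °C.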
Starred values were filed as active, the others as inactive; ? = inconclusive; . = not tested or not shown; [ ] = another dose, or the depositor's remark. Calls follow the shape of the dose curve; as a rule, active = well fitted curve in the direction sought with a large enough effect; inconclusive = small, poorly fitted or top-dose-only effect, or another doubt; inactive = no such curve, though single readings can be large; an effect the other way counts as inactive or inconclusive. % is scaled to controls: 0 for no effect and ±100 for the full control effect; potency is read from the fitted curve at half-maximal effect.

SMILES	12-LOX inh	DT40 TDP1 CPT	RORg inh	Gal4-VP16 FLuc	ELG1 DNA repair	TDP1 cell noCPT
COc1ccc(-c2nc(C#N)c(NCc3ccccc3)o2)cc1	11%	.	.	.	.	.
Cc1ccccc1N1Cc2c(ncnc2N2CCN(Cc3ccccc3)CC2)N(C)CC1=O	9%	.	.	.	.	.
COc1cccc(C2=C(C(C)=O)Sc3nnc(-c4ccc(Cl)cc4)n3N2C(C)=O)c1	30%	.	.	.	.	.
COCCN(CCOC)Cc1cc(=O)oc2cc(C)cc(C)c12	2%	4%	.	.	.	-22%
COc1ccc(N2CCN(c3ncnc4c3nnn4C)CC2)cc1	-27%	?	.	.	.	?
Cc1cccc(-n2c(SCC(=O)c3ccccc3)nnc2-c2ccc(Br)cc2)c1	?	16µM*	.	.	.	18µM*
O=C(CN1CCC(n2nnc3cc(F)ccc32)CC1)NC1CC1	0%	12%	-3%	-3%	0%	-3%
COc1ccc(-c2n[nH]c(=S)n2-c2ccc(Br)cc2)cc1OC	16µM*	7%	20µM*	?	-10%	2%
COc1cc(/C=C2\SC(c3ccccc3)=NC2=O)cc(Cl)c1O	8.9µM*	21µM*	1%	-13%[10 µM]	14%	?
CCOc1ccc(C(=O)N2CCN(c3cc(-c4ccc(Cl)cc4)[nH]n3)CC2)cc1OCC	-3%	.	.	.	.	.
Cc1cccc(CN2C(=O)c3ccccc3S(=O)(=O)c3ccc(C(=O)N4CCCC4)cc32)c1	-21%	?	.	.	.	?
COc1ccccc1CCn1cnc(-c2ccc(Cl)cc2)c1CC(C)C	-26%	.	.	.	.	.
Cc1cccc(OCc2ccc(C(N)=O)cc2)c1	7%	.	.	.	.	.
CN1CCN(C(=O)c2cc3c(c(-c4cccc(-c5cccnc5)c4)n2)[C@H](CCO)N(C(=O)CC2CC2)C3)CC1	-11%	0%	.	.	.	-9%
COc1cccc(C(=O)Cn2c(=N)n(C)c3ccccc32)c1	15%	13µM*	10µM*	?	?	21µM*
COc1ccc(N2CCN(C(=O)c3ccc4ccccc4n3)CC2)cc1	-19%	-3%	?	11%	-9%	-19%
COc1ccc(C(=O)Nc2ccccc2N2CCCCC2)cc1[N+](=O)[O-]	-2%	?	14%	-2%	?	?
CC1CCCC(NC(=O)c2ccc(NC(=O)CC#N)cc2)C1C (stereo not drawn)	3%	.	.	.	.	.
COc1cc(/C=C/C(=O)N2C(=O)c3cccc(N)c3C2=O)cc(OC)c1OC	2%	5.8µM*	-10%	?	?	29µM*
CCOc1cc(C(=O)OCC(=O)c2c[nH]c3ccccc23)ccc1OCC(=O)N1CCOCC1	5%	?	?	-5%	?	?
O=C(Nc1nc2ccc(Cl)cc2s1)c1ccc(N2CCCCC2)c([N+](=O)[O-])c1	-5%	16µM*	-27%	-12%	?	21µM*
CCOC(=O)c1ccc(N2C(=O)c3[nH]nc(-c4ccc(C)cc4)c3C2c2cccc(F)c2)cc1 (stereo not drawn)	0%	23µM*	.	.	.	?
O=C(N/N=C/c1cccc(O)c1)c1cc(C2CC2)nc2ccccc12	-7%	?	-6%	-8%	-7%	?
Cc1ccc(OCn2ccc(C(=O)N3CCN(Cc4ccccc4F)CC3)n2)c(C)c1	-3%	.	.	.	.	.
CCOc1ccccc1C(=O)NCC(=O)N1CCN(c2ccccn2)CC1	6%	.	.	.	.	.
SMILES	12-LOX inh	DT40 TDP1 CPT	RORg inh	Gal4-VP16 FLuc	ELG1 DNA repair	TDP1 cell noCPT
CCN(Cc1cccs1)C(=O)CCc1ccccc1	-1%	.	.	.	.	.
Cc1ccc(C)c(N2CCN(CCCNc3ncnc4onc(-c5ccc(Cl)cc5)c34)CC2)c1	5%	?	.	.	.	16µM*
Cc1cc(C)nc(NC(=NCCc2c[nH]c3ccccc23)NC(=O)Nc2ccc(Cl)cc2)n1	-4%	23µM*	-6%	-10%	?	23µM*
CCc1nn(CCCC(=O)N2CCN(c3cc(Cl)ccc3C)CC2)c(=O)c2cc3occc3n12	-26%	?	.	.	.	23µM*
O=C(CN1CCOCC1)N/N=C/C(Br)=C\c1ccccc1	10%	12µM*	-21%	?	?	10µM*
CC(C)CN(Cc1ccc(F)cc1)Cc1cc(=O)n2c3c(sc2n1)CCCC3	-22%	.	.	.	.	.
COc1ccc(-c2ccnc(-c3ccc(O)cc3)n2)cc1	-18%	1.6µM*	-16%	-12%	?	1.8µM*
CCN1C(=O)[C@@H]2Cc3c([nH]c4ccccc34)C(c3cc(OC)c(OC)c(OC)c3)N2C1=S (stereo partly drawn)	4%	?	17%	19%	?	?
NC(=O)c1ccc[n+](CCC[n+]2cccc(C(N)=O)c2)c1	-1%	1%	-7%	0%	7%	-1%
CCOc1ccccc1CNC(=O)CCn1ccc2cc(S(=O)(=O)N3CCC(C)CC3)ccc21	0%	9.2µM*	.	.	.	12µM*
CCOC(=O)C1(Cc2ccccc2C(F)(F)F)CCN(CC(O)CO)CC1 (stereo not drawn)	15%	-7%	-11%	-12%	9%	-26%
CCN1CCN(C(=O)c2ccccc2N(Cc2ccccc2)S(=O)(=O)c2ccc(C)cc2)CC1	0%	?	-14%	7%	0%	16µM*
Cc1c(/C=N/NC(=O)c2sc3ccccc3c2Cl)cnn1C	-2%	?	2µM*	11µM*	0%	?
COc1ccc(-c2cccc(NS(=O)(=O)c3cc(C)c(Cl)cc3C)c2)nn1	-18%	13µM*	.	.	.	23µM*
CC[C@]12c3[nH]c4cc(-c5ccco5)ccc4c3CCN1C(=O)[C@@H](CC(=O)NCc1ccco1)C[C@@H]2C(=O)N1CCN(C(=O)C2CC2)CC1	?	16µM*	.	.	-8%	16µM*
